Compound activity from PubChem BioAssay.
MazEF act: MazEF (E. coli) toxin RNase activation; activation, % at 20 µM; 350,000 compounds, 0.32% hits; FAM/BHQ RNA-DNA oligo cleavage fluorescence, 5 h; P0AE70; AID 504720; in the data active = activation above about 50%
Target sequence (P0AE70 whole entry, looked up): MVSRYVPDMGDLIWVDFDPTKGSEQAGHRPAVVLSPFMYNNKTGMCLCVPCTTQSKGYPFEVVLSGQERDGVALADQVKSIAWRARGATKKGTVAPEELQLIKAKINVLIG
Sa ugtP lethal: kills S. aureus RN4220 lacking UgtP; S. aureus RN4220 ugtP deletion, OD600 growth, 16 h; 330,000 compounds, 0.54% hits; AID 1259309; growth inhibition, % (test concentration not listed); in the data active = growth inhibition above about 68%
BJeLR viability: BJeLR cell viability loss; BJeLR (HRASV12) viability, CellTiter-Glo ATP luminescence, 48 h; 300,000 compounds, 0.17% hits; inhibition, % (concentration not given with the values); in the data active = inhibition above about 50%
RN4220 kill: kills Staphylococcus aureus RN4220; S. aureus RN4220 growth, OD600, 16 h; inhibition, % (concentration not given with the values); 330,000 compounds, 0.33% hits; in the data active = inhibition above about 85%
SSB-PriA inh: blocks PriA binding to SSB C-terminal tail; AlphaScreen SSBct-PriA binding, biotinylated peptide; inhibition, % at 33 µM; 430,000 compounds, 0.6% hits; AID 1272365; in the data active = inhibition mostly above about 37%, no sharp cut-off; inactive = mostly below about 20%
A number is an active result; n = inactive; x = not tested or not shown. Hits are enriched below; roughly 1.2% of the tested compounds scored in any of these assays.

SMILES | MazEF act | Sa ugtP lethal | BJeLR viability | RN4220 kill | SSB-PriA inh
Nc1nonc1-n1nnc(C(=O)N/N=C/c2ccc(Cl)cc2Cl)c1CN1CCOCC1 | 124 | x | n | x | x
O=[N+]([O-])c1nn(-c2ccccc2)[n+]([O-])c1N1CCN(c2ccccc2F)CC1 | 143.8 | n | n | n | n
Cc1cccc(-n2[nH]c(C)c(C=Nc3ccc4[nH]c(=O)[nH]c4c3)c2=O)c1 | 154 | n | n | n | n
C=CCN1C(=O)/C(=C2/Sc3ccc(OC)cc3N2CC)SC1=S | 752 | n | n | n | n
CC(=O)Nc1nonc1-c1nc2ccccc2n1CCC#N | n | n | n | n | n
CCN(CC)c1ccc(/C=N/NC(=O)c2ccco2)cc1 | n | x | n | x | x
COCCN1CCCc2ccc(N)cc21 | x | x | x | x | 79
CCn1c(SCc2ccccc2Cl)nc2ccccc21 | n | 91 | n | n | n
COc1ccc(-n2ccnc2SCC(=O)Nc2ccc(Cl)cc2)cc1 | x | x | x | x | 49
O=C(Nc1ccccc1Cl)c1cccc(NC(=O)C2CCCC2)c1 | n | n | n | n | n
CC12CCC(=O)N1C(C(=O)N1CCN(c3ccc(C(F)(F)F)cc3[N+](=O)[O-])CC1)CS2 (stereo unspecified) | n | n | n | n | n
COC(=O)C1=C(C)N(Cc2ccccc2)C(=NCCc2c[nH]c3ccccc23)N[C@H]1c1cccc(F)c1 | n | x | x | x | n
COc1cc(/C=N\Nc2nc3ccccc3[nH]2)cc(OC)c1OC | n | x | n | x | x
C(=C\c1cc(/C=C/c2ccccc2)ncn1)/c1ccccc1 | n | n | n | n | n
COc1ccccc1NC(=O)CSc1nnc(-c2cccnc2)n1Cc1ccco1 | x | x | x | x | n
CCC(=O)Nc1ccc(C(=O)Nc2ccc(OC)cc2[N+](=O)[O-])cc1 | n | n | n | n | n
COc1ccccc1-c1sc2ccccc2c1-c1ccc2c(c1)OCCO2 | n | 99 | x | n | n
O=[N+]([O-])c1ccccc1Nc1nc(-c2ccccn2)cs1 | x | x | x | x | 80
O=C(/C=C/c1ccccc1)NC(=S)NNC(=O)c1cnccn1 | n | x | n | x | 83
Cc1ccccc1NC(=O)C1c2cccc[n+]2CC(=O)N1c1c(C)cccc1C (stereo unspecified) | 63 | n | n | n | n
Cc1ccc2[nH]c3nc(NN)nnc3c2c1 | n | n | n | n | 90
CCOC(=O)C1=C(O)/C(=C/c2ccc(-c3ccccc3C(=O)O)o2)SC1=Nc1ccc(C)cc1 | n | x | x | x | n
CN(C)c1ccc(N=Nc2ccccc2Br)cc1 | n | n | n | n | 57
CCCCC(=O)NN=Cc1ccc(Sc2cccc3cccnc23)o1 | x | n | x | n | 100
COc1cc(C2NC(=O)NC(c3ccccc3)=C2C(C)=O)cc(Cl)c1OCC(=O)O (stereo unspecified) | n | n | n | n | n
SMILES | MazEF act | Sa ugtP lethal | BJeLR viability | RN4220 kill | SSB-PriA inh
CN1c2ccccc2N(C)C1(C)c1ccccc1 | n | n | n | n | 42
O=C(Nc1ccc(Cl)cc1Cl)NC1CCN(S(=O)(=O)c2ccc(F)cc2)CC1 | 101 | n | n | n | n
Cc1ccc2nc(NNC(=O)c3ccc(S(=O)(=O)N4CCc5ccccc5C4)cc3)sc2c1 | n | n | n | n | 95
O=C(c1cccc(S(=O)(=O)NCc2ccccc2)c1)N1CCN(c2ccccc2)CC1 | n | n | x | n | n
CCc1c(C)nc(SCC(=O)Nc2cccc(Br)c2)[nH]c1=O | n | n | n | n | n
CCn1c(=O)c(C(=O)NNC(=O)c2cccc(Cl)c2)c(O)c2ccccc21 | n | 100.1 | n | 100.0 | n
O=C(NCC1CCCO1)c1ccc(NC(=O)C2CC=CCC2C(=O)O)cc1 (stereo unspecified) | n | n | n | n | n
Cc1cc(C)c2nc(C)cc(N/N=C/c3ccc(O)cc3)c2c1 | n | x | 51 | x | x
O=C(NNC(=O)c1cccc(Cl)c1)NNC(=O)c1cccc(Cl)c1 | n | n | x | n | n
O=C(N/N=C/c1cccs1)c1cc(-c2ccncc2)nc2ccccc12 | n | x | 56.3 | x | x
NS(=O)(=O)c1ccc(Nc2c([N+](=O)[O-])cncc2[N+](=O)[O-])cc1 | n | 90 | n | 96 | n
CCC[C@@H](CN1CCC[C@H]1CN1C(N)=NC[C@H]1CC(C)C)N1C[C@@H]([C@H](C)CC)N(CCc2ccc(Cl)c(Cl)c2)C1=N | n | 100 | x | 100 | n
Cn1c(SCC(=O)N/N=C/c2ccncc2)nc2ccccc21 | n | x | n | x | n
CCOC(=O)c1c(NC(=O)c2noc(C)c2[N+](=O)[O-])sc(C(C)=O)c1C | n | n | n | n | 59
NC(=O)N/N=C/c1ccc(-c2ccc([N+](=O)[O-])cc2)o1 | n | x | n | x | n
COc1cccc(NC(=O)CN(C)C(=O)c2cc(S(=O)(=O)NCc3ccccc3)ccc2C)c1 | n | n | n | n | n
COc1ccc(-c2ccc(C)c(NS(=O)(=O)c3ccc(OC)c(F)c3)c2)nn1 | x | x | x | x | n
CC1C(=O)NN=C1C(=O)N/N=C/c1cccs1 (stereo unspecified) | n | x | n | x | x
C[C@H](NC(=O)c1nc[nH]c1C(=O)N(C)Cc1ccccc1)C(=O)OC(C)(C)C | n | x | x | x | n
CCN1CCCc2cc(CN(CCN3CCOCC3)C(=S)Nc3ccc(C)cc3)ccc21 | n | n | n | n | n
CC(C)c1nc(-c2ccc(N3CCN(C(=O)Cc4cn(C)c5ccccc45)CC3)nc2)no1 | x | x | x | x | 61
Oc1cccc2ccc(Nc3ccccn3)nc12 | n | n | n | n | 103
COc1ccc(N=c2cc(-c3ccc(O)cc3)oc3ccccc23)cc1 | n | n | n | n | 42
N=c1c2c(ncn1CCCO)Oc1cc(O)ccc1C2c1ccccc1 (stereo unspecified) | 64.5 | n | n | n | n
COc1ccc(-c2cc3nc(C)cc(N)n3n2)cc1 | n | n | 51 | n | n
SMILES | MazEF act | Sa ugtP lethal | BJeLR viability | RN4220 kill | SSB-PriA inh
CCOC1OC(C(N)=O)=CC(C)C1CCCO (stereo unspecified) | x | n | x | n | x
Cc1cc(C(=O)NN=Cc2cccnc2)c2ccccc2n1 | x | n | x | n | n
N#Cc1c(N)nc(N2CCCC2)c(C#N)c1-c1ccc(Cl)cc1 | 66 | n | n | n | n
Oc1ccc(C[C@H]2CNC(=S)N2CC2CCCN2C[C@H](Cc2ccccc2)N2C[C@H](Cc3ccc(O)cc3)N(CCc3ccccc3)C2=S)cc1 (stereo partly specified) | n | x | x | x | n
Cc1ccc(CSc2nc3ccsc3c(=O)n2Cc2ccccn2)cc1 | n | 87 | n | n | n
O=C(N/N=C/c1c(O)ccc2ccccc12)c1ccc[n+](CCO)c1 | n | x | n | x | x
CCCCCCCCCCCCCCCC[n+]1ccc(C(N)=O)cc1 | n | 100 | x | 100 | n
Cc1noc(C)c1COc1ccc(C(=O)N2CC(C)CC(C)C2)cc1 (stereo unspecified) | n | n | x | n | n
NC(=O)c1ccccc1NC(=O)c1ncc(-c2ccc(Cl)cc2)o1 | x | x | x | x | n
CCNC(=S)N1CCN(CC(=O)Nc2ccc(Br)cc2)CC1 | n | n | n | n | n
NS(=O)(=O)c1ccc(NN=C/C=C/c2ccccc2[N+](=O)[O-])cc1 | x | n | x | n | 48
O=C(O)c1ccccc1-c1ccc(/C=C/c2cc(C(F)(F)F)[nH]c(=O)n2)o1 | 745 | n | n | n | n
Cc1cc(N(C)C)nc(NCCNC(=O)COc2nccc(C)n2)n1 | x | x | x | x | n
COc1ccc(C2c3ccc4ccccc4c3Oc3ncn(CCCN(C)C)c(=N)c32)cc1 (stereo unspecified) | 50.3 | x | 53.7 | x | n
